Screening results from PubChem BioAssay.
Hits are enriched below; roughly 4.6% of the tested compounds scored in any of these assays.
D1 PAM: Potentiators of Human D1 Dopamine Receptor: qHTS; D(1A) dopamine receptor (Homo sapiens), P21728; HEK293 TREx D1 cells, calcium flux, dopamine EC20 potentiation; potentiation, % at 10 µM; 0.036% of 360,000 active; AID 504651, 2011; in the data active = potentiation above about 30%; also: 0% is about no effect
D1 agonist: Allosteric Agonists of the Human D1 Dopamine Receptor: qHTS. 1% of 360,000 active. activation, % at 2 µM. HEK293 T-REx D1 cells, calcium flux, agonist mode. AID 504660, 2011. D(1A) dopamine receptor (Homo sapiens), P21728; also: 0% is about no effect
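Agonism was scored from calcium flux recorded over 180 s (1 read/s) after pintool compound addition, following a 10-cycle baseline. Cells were inducible force-coupled HEK293 TREx D1, plated overnight at 30 C and loaded with no-wash calcium dye.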
TRHR ag: qHTS for Small Molecule Agonists and Allosteric Enhancers of Human TRH Receptor: Primary Screen for Agonists; Thyrotropin-releasing hormone receptor (Homo sapiens), P34981; TRHR cells, calcium flux fluo-8, FDSS agonist mode; activation, % at 2 µM; 0.18% of 360,000 active; AID 493084, 2011; also: 0% is about no effect
Target sequence (P34981 whole entry, looked up): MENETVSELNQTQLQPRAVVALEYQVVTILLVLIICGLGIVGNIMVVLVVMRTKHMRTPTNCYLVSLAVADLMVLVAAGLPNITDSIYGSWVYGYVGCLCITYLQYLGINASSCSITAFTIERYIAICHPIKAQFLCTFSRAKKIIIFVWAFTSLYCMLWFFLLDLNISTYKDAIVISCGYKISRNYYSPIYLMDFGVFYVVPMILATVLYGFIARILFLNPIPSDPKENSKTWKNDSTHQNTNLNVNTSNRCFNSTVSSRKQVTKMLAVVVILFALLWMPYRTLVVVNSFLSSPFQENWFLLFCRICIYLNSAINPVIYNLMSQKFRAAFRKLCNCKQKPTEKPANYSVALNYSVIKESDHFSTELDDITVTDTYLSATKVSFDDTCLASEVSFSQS
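Steps: seed TRHR cells overnight; add fluo-8 no-wash Ca dye, RT 30 min–1.5 h; record 10 s baseline; pin-transfer compounds; monitor fluorescence 1 cycle/s for the agonist window. Calcium increases flag candidate agonists.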
D1 antag: Antagonist of Human D 1 Dopamine Receptor: qHTS; HEK293 TREx D1 cells, calcium flux, dopamine EC80; active compounds read low; activity change, negative = inhibition, % at 10 µM; 3.2% of 360,000 active; in the data active = activity change below about -30%; also: % is scaled to controls: 0 for no effect and ±100 for the full control effect
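Using tetracycline-induced force-coupled D1 Hek293 cells and a calcium dye, signals were followed for 180 s after compound, then for 180 s after EC80 dopamine, to detect inhibitors.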
TRHR enhancer: qHTS for Small Molecule Agonists and Allosteric Enhancers of Human TRH Receptor: Primary Screen for Enhancers; 0.66% of 360,000 active; enhancement, % at 2 µM; TRHR cells, fluo-8 calcium fluorescence, EC20 TRH enhancement; Thyrotropin-releasing hormone receptor (Homo sapiens), P34981; in the data active = enhancement above about 30%; also: 0% is about no effect
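Enhancer read-out: after compound pinning and an initial kinetic agonist-mode read, an EC20 of TRH (10 nM final) was injected and fluo-8 calcium signal (Ex 480/Em 530) followed at 1 s/cycle for 100 cycles in TRHR-expressing cells.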
Epigenetic derep: Quantitative High-Throughput Screen for Regulators of Epigenetic Control. Potency, µM (top dose mostly 53.9 µM), for the others: at the highest dose GFP activation, hits mostly activators. 0.2% of 280,000 active. murine LDR cells, GFP reporter derepression, 30 h. AID 1865, 2009; active = well fitted activation curve with a large enough effect; inconclusive = small, poorly fitted or top-dose-only effect; also: potency is read from the fitted curve at half-maximal effect; % of control where 0% means no effect; nearly all actives have a fitted effect of over 60% in size
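Murine LDR cells bearing a silenced CMV-driven GFP reporter were exposed to compound for 30 h at 37 C. After PBS washes, GFP-positive cells (20-120 um objects) counted by laser-scanning microplate cytometry.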
* marks the source's active call; other numbers are inactive results; u = inconclusive; x = no result shown; ! = not confirmed by another sample. Rule as the data show it, unless noted: active = activation above about 30%; inactive = the rest.

SMILES	D1 PAM	D1 agonist	TRHR ag	D1 antag	TRHR enhancer	Epigenetic derep
CC(C)C(NC(=O)c1ccccc1Br)c1ccccc1 (centres undefined)	6	1	-1	12	-2	1%
COc1ccc(N2C(=O)CSC23C(=O)N(CC(=O)NC2CCCCC2)c2ccccc23)cc1 (centres undefined)	-1	1	0	8	-9	-1%
CCn1cc(C(=O)NCc2ccc(C)cc2)c(=O)c2cc(S(=O)(=O)N3CCCCCC3)ccc21	-2	-1	0	-13	0	-1%
COc1ccc(-c2nnc(SCC(=O)Nc3ccc(C)cc3)n2C)cc1	0	0	0	-90*	-1	-6%
Cc1ccccc1NC(=O)c1cccc(S(=O)(=O)Nc2cccc(C(=O)O)c2)c1	2	-3	0	-31*	-4	x
COc1cc(OC)cc(C(=O)Nc2ccc([N+](=O)[O-])cn2)c1	-4	2	0	-26	0	2%
CCOc1ccc(S(=O)(=O)N2CCC(C(=O)N3CCN(C)CC3)CC2)cc1Cl	2	2	0	1	1	x
O=C(CCCOc1ccc(Cl)cc1Cl)N1CCc2ccccc2C1	-5	33*	0	0	13	0%
Cc1ccccc1NC(=O)Cn1nc(C(F)(F)F)cc1C1CC1	0	3	0	3	1	-2%
CCc1ccc(NC(=O)c2sc3nc(C)nc(N4CCN(c5ccccn5)CC4)c3c2C)cc1	-12	2	1	-84*	3	x
CN1CCc2c(sc(NC(=O)CSc3ccc(F)cc3)c2-c2nc3ccccc3s2)C1	-1	399*	102*	-22	-13	3.2µM*
CCN(CC(=O)Nc1cc(OC)ccc1OC)Cc1nc2ccccc2c(=O)[nH]1	-3	1	0	-39*	5	-2%
COC(=O)c1onc(-c2ccccc2)c1C(=O)OC	-1	3	0	-36*	4	0%
COc1ccc(C(=O)C2CCCN(Cc3ccc(C#CCCO)cc3)C2)cc1F (centres undefined)	-3	27	-1	-37*	1	-1%
N/C(=N\N=C/c1ccc(Br)cc1)N/N=C\c1ccc(Br)cc1	-2	1	0	10	4	-2%
CSc1nnc(C)c(/C=C/Nc2ccc(F)cc2)n1	-2	32*	10	0	-2	0%
O=C(NCCc1ccccc1)c1cc2sccc2n1Cc1ccc(F)cc1	-3	8	0	-31*	-7	1%
CCCCN(CC)C(=O)C1CCC(CNS(=O)(=O)c2cccc3nsnc23)CC1 (centres undefined)	-4	7	-1	-31*!	-6	-1%
C/C=C/c1ccc(OCCN2CCc3ccccc3C2)c(OC)c1	-14	-1	-1	-24	-2	0%
CC(=O)Nc1ccc(NC(=O)CCS(=O)(=O)c2ccc3c(c2)CC(=O)N3C)cc1	-1	0	1	7	15	-2%
COc1ccc(NC(=O)c2ccco2)cc1NC(=O)c1cccc(C)c1OC	-6	2	-1	-31*	2	2%
O=S(=O)(Nc1nc2ccccc2nc1Nc1ccccc1Br)c1ccccc1	-2	12	0	12	-5	0%
Nc1nonc1C(=O)NCCNCc1cc(Br)ccc1OCc1ccccc1F	-8	31*	0	-10	2	1%
